Source: PubChem (National Center for Advancing Translational Sciences (NCATS))
MCF10A rerep – induces DNA re-replication in MCF 10a normal breast cells; MCF 10A DNA re-replication, Hoechst nuclear intensity, 48 h; Potency, µM (titrated, usually from 46.1 µM), inactives show top-dose activity, positive = re-replication, hits mostly activators; 2.9% of 350,000 active; note: % of control where 0% means no effect; nearly all actives have a fitted effect of over 50% in size
KB-V1 cytotox – KB-V1 MDR subline cytotoxicity; KB-V1 MDR cells viability, CellTiter-Glo, 72 h; 3.4% of 400,000 active; AID 1347076; Potency, µM (series often up to 46.1 µM), actives largely listed as cytotoxic; note: % is set by controls: 0 for no effect and ±100 for the full control effect; nearly all actives have a fitted effect of over 60% in size
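Potencies derive from concentration-effect curves fitted to normalized luminescence (CellTiter-Glo) of KB-V1 cells treated for 72 h at 37 degrees C in phenol-red-free DMEM containing 10% FBS.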
ELG1 repair inh – blocks ELG1-dependent DNA repair in HEK293T cells. HEK293T ELG1-luciferase reporter, luminescence, 16 h; DNA damage induced by 5-fluorouridine. Potency, µM (titrated, usually from 46.1 µM), without a hit: at the top dose activity change, negative = inhibition, hits mostly inhibitors. 2.3% of 330,000 active. AID 504467; note: % is set by controls: 0 for no effect and ±100 for the full control effect; nearly all actives have a fitted effect of over 55% in size
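Cells (2,000 per well) received 5-fluorouridine plus test compound or DMSO and were incubated 16 hr at 37 °C, 5% CO2. Luciferase activity was read by luminescence 30 min after ONE-Glo addition; signal suppression marked inhibition of damage-induced ELG1 function.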
KB-3-1 cytotox – KB-3-1 parental cell cytotoxicity; KB-3-1 viability, CellTiter-Glo ATP luminescence, 72 h; Potency, µM (top dose mostly 46.1 µM), hits mostly cytotoxic; 1.4% of 400,000 active; note: % is set by controls: 0 for no effect and ±100 for the full control effect; nearly all actives have a fitted effect of over 60% in size
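72 h, 37 °C compound treatment of KB-3-1 parental cells; CellTiter-Glo added, 10 min, luminescence read. Data corrected against DMSO-only plates and normalized before curve fitting.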
SW480 rereplic – induces DNA re-replication in SW480 colon adenocarcinoma cells | SW480 DNA re-replication, Hoechst DNA content imaging, 48 h | Potency, µM (doses to about 46.1 µM), for the others: at the top dose re-replication activation, hits mostly activators | 1.8% of 340,000 active; note: % of control where 0% means no effect; nearly all actives have a fitted effect of over 55% in size
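250 cells/well; 23 nL cpd via pin tool; 48 hr, 37 C, 5% CO2; Hoechst 40 min; imager read of total nuclear intensity, ex 405/em 500-530 nm.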
* = called active by the depositor; i = inactive; ? = inconclusive; · = not tested or not shown. Rows were chosen to be rich in hits. Some 8.1% of all compounds tested hit in one or more screens of this group. Calls come from the whole dose curve; as a rule, active = well fitted curve in the direction sought with a large enough effect; inconclusive = small, poorly fitted or top-dose-only effect, or another doubt; inactive = no such curve, though single readings can be large; an effect the other way counts as inactive or inconclusive. Potency is the fitted concentration of half-maximal effect.

SMILES | MCF10A rerep | KB-V1 cytotox | ELG1 repair inh | KB-3-1 cytotox | SW480 rereplic
Cc1cc2nc(-c3ccc(SCC(=O)N4CCc5ccccc54)nc3)[nH]c2cc1C | 13% | i | ? | i | 2%
CC(C)Cn1c(N)c(C(=O)COC(=O)c2ccc(Br)cc2)c(=O)n(C)c1=O | 4% | i | 21µM* | 15µM* | 1%
c1ccc(-c2nnc(CSc3nc4ccccc4[nH]3)o2)cc1 | 15% | 13µM* | 0% | i | 0%
Cc1ccc(CC(=O)NCc2ccc(Cl)cc2)cc1 | 7.3µM* | ? | -5% | i | 0.92µM*
CCOc1cc(CNC2CCCC2)cc(Cl)c1OCc1ccccc1 | ? | ? | -16% | ? | ?
CN(Cc1ccccc1)C1=CC(=[N+]2CCCCC2)CC(C)(C)C1 | ? | i | ? | ? | 24%
CC1=C(C(=O)N(C)C)CC(CC(=O)NCc2cccc3ccccc23)C(=O)N1Cc1ccccc1 (stereo unspecified) | · | i | · | i | ·
COc1ccc(C2/C=C\CN(C(=O)c3ccc(C)cc3)[C@H](Cc3ccccc3)C(=O)N2Cc2ccc(F)cc2)cc1 (stereo partly specified) | ? | ? | ? | 12µM* | 1%
N#CC1=C(N)NC(SCC(=O)Nc2ccc(Br)cc2)=C(C#N)C12CCCCC2 | ? | i | 23µM* | i | 10%
Cc1nc(COC(=O)c2cc(O)c3ccccc3c2O)cs1 | ? | i | 0% | i | 7.3µM*
c1ccc2sc(Sc3ncnc4sccc34)nc2c1 | 21µM* | i | -3% | i | ?
COc1ccccc1NC(=O)Cn1cc(C(=O)c2ccco2)c2ccccc21 | 28% | i | ? | i | 7%
Cn1c(COc2ccccc2)nnc1SCCC(=O)Nc1ccccc1 | 1% | i | 17% | i | -5%
CCc1ccc(NC(=O)c2cnn3c(C(F)F)cc(C)nc23)cc1 | 13% | i | -6% | i | 1%
COC(=O)c1ccccc1NC(=O)Cn1c(=O)n(CCC(=O)NC2CCN(Cc3ccccc3)CC2)c(=O)c2ccccc21 | 11% | i | 5% | i | -10%
O=C(NC(=S)Nc1cccc(C(F)(F)F)c1)c1csnn1 | 29% | i | -11% | i | 6.5µM*
O=CNc1cc(-c2cccc(F)c2)cn2c(-c3ccc(F)c(Cl)c3)cnc12 | · | 23µM* | · | ? | ·
CC1(C)C2CCC1(C)C(OCCNCCOC(=O)Nc1ccccc1)C2 (stereo unspecified) | 18% | i | -8% | i | 8%
O=C(c1ccco1)N1N=C(c2ccc(Br)cc2)CC1c1ccco1 (stereo unspecified) | 1% | i | 11µM* | i | -45%
O=C1CC(c2ccco2)CC(O)=C1C=NCC1CCNCC1 (stereo unspecified) | 0% | i | 6% | i | 2%
c1ccc(CN2CCN(c3nc(-c4ccccc4)nc(-n4ccnc4)n3)CC2)cc1 | ? | ? | -30% | ? | 21µM*
c1ccc(Cc2nnc3sc(-c4ccccn4)nn23)cc1 | 1% | 16µM* | 9% | ? | -4%
O=C(Nc1ccccc1)c1cc(N2CCOCC2)nc2ccccc12 | -1% | i | ? | i | ?
CN(C)Cc1csc(Nc2ccc(C(F)(F)F)cn2)n1 | · | i | · | i | ·
COC(=O)C1=C(C)NC(C)=C(C(=O)OC)C1c1ccccn1 | 1% | i | 12% | i | 4%
SMILES | MCF10A rerep | KB-V1 cytotox | ELG1 repair inh | KB-3-1 cytotox | SW480 rereplic
CCOc1ccc(S(=O)(=O)NCc2cccs2)cc1 | 1% | i | 1% | i | -9%
COc1ccc(/C=N/NC(=O)c2cccc(COCC(F)(F)C(F)F)c2)cc1 | 12% | 23µM* | 0% | i | -80%
COc1ccc(Cn2c(N)c(S(=O)(=O)c3cccs3)c3nc4ccccc4nc32)cc1 | ? | i | 0% | i | ?
CC[n+]1ccccc1/C=C1\Sc2ccc(C)cc2N1C | ? | i | 2.1µM* | ? | -2%
O=C(c1ccc2c3n(nc2c1)-c1ccccc1CO3)N1CCCCC1 | 2% | 10µM* | ? | 9.2µM* | -5%
COc1cc(OC)c(NC(=O)CCc2c(C)nc3cc(-c4ccccc4OC)nn3c2C)cc1Cl | · | i | · | i | ·
